# Source: article PMC5540273 (PLoS ONE, 2017)
# Columns and labels:
# Details in all cases: concentration: 1 μM, replicates: in singlicate; n = 1
# MYLK4 = system: MYLK4
# MYLK = system: MYLK
# MYO3A = system: MYO3A
# MYO3B = system: MYO3B
# NDR1 = system: T1, NDR1
# T1 construct: gene STK38
# NDR2 = system: NDR2
# NEK10 = system: NEK10
# NEK11 = system: NEK11
# NEK1 = system: NEK1
# NEK2 = system: NEK2
# NEK3 = system: NEK3
# NEK4 = system: NEK4
# NEK5 = system: NEK5
# NEK6 = system: NEK6
# NEK7 = system: NEK7
# NEK9 = system: NEK9
# NIK = system: T2, NIK
# T2 construct: gene MAP3K14
# NIM1 = system: T3, NIM1
# T3 construct: gene MGC42105
# NLK = system: NLK
# OSR1 = system: T4, OSR1
# T4 construct: gene OXSR1
# 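Note: KINOMEscan kinase panel screen.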
Compound,%Inh (MYLK4),%Inh (MYLK),%Inh (MYO3A),%Inh (MYO3B),%Inh (NDR1),%Inh (NDR2),%Inh (NEK10),%Inh (NEK11),%Inh (NEK1),%Inh (NEK2),%Inh (NEK3),%Inh (NEK4),%Inh (NEK5),%Inh (NEK6),%Inh (NEK7),%Inh (NEK9),%Inh (NIK),%Inh (NIM1),%Inh (NLK),%Inh (OSR1)
CSc1nn2c(=O)cc(N3CCOCC3)nc2n1Cc1cccc(Cl)c1Cl [GSK2347225],4%,12%,0%,0%,23%,0%,29%,0%,0%,0%,1%,0%,18%,17%,37%,47%,0%,21%,21%,6%
Oc1ccc2ncnc(Nc3ccc(OCc4ccccc4)cc3)c2c1 [GI262866],3%,0%,0%,0%,0%,0%,0%,0%,0%,0%,0%,0%,7%,0%,1%,10%,8%,7%,7%,0%
O=C(CCO)NCCn1ccc2ncnc(Nc3ccc(Oc4cccc(C(F)(F)F)c4)c(Cl)c3)c21,6%,0%,0%,3%,20%,0%,0%,0%,0%,0%,18%,0%,0%,0%,0%,0%,6%,0%,0%,0%
Nc1nccc2scc(-c3ccc4c(c3)CCN4C(=O)Cc3cc(F)ccc3F)c12 [GSK2587663],0%,24%,0%,0%,0%,0%,12%,9%,0%,7%,0%,9%,6%,0%,0%,4%,0%,18%,2%,5%
O=c1cc(N2CCOCC2)nc2n(Cc3cccc(Cl)c3)ccn12 [GSK2296823],0%,61%,0%,0%,8%,0%,0%,0%,0%,10%,3%,16%,2%,0%,2%,3%,13%,0%,0%,7%
COC(=O)c1cccc(NC(=O)NCCNc2ccnc(Nc3ccc(F)cc3)n2)c1 [GSK1379883],6%,11%,31%,0%,0%,27%,8%,10%,0%,0%,0%,0%,17%,0%,0%,11%,9%,0%,0%,4%
O=C(c1ccc(-c2cc(-c3c[nH]nc3-c3ccccn3)ccn2)cc1)N1CCCC1 [GW792479],4%,31%,9%,16%,21%,3%,18%,0%,0%,3%,35%,0%,0%,28%,0%,0%,0%,4%,0%,0%
Fc1ccc(-c2ncn(CCCNCc3ccccc3)c2-c2ccncc2)cc1,0%,13%,7%,22%,0%,19%,34%,19%,0%,0%,31%,7%,6%,12%,0%,0%,12%,15%,13%,19%
CN1c2ccc(-c3ccc(C(=O)NCCO)cc3)cc2-c2[nH]ncc2S1(=O)=O,0%,87%,6%,0%,26%,0%,0%,0%,8%,6%,45%,0%,0%,0%,0%,8%,37%,0%,0%,0%
Cl.c1ccc(Cn2ccc3cc(Nc4ncnc5ccccc45)ccc32)cc1 [GW275568],26%,21%,16%,0%,32%,1%,29%,0%,0%,14%,12%,5%,28%,0%,9%,24%,0%,10%,20%,1%
CS(=O)(=O)CCNCc1ccc(-c2ccc3ncnc(Nc4ccc(OCc5ccccc5)c(Cl)c4)c3c2)o1.Cl [GW574783],2%,7%,0%,0%,0%,0%,23%,26%,0%,0%,0%,5%,0%,0%,0%,0%,100%,0%,12%,0%
Nc1nc(-c2ccccn2)c(-c2ccnc3ccccc23)s1 [GW548057],16%,10%,51%,0%,31%,52%,11%,36%,2%,0%,8%,0%,20%,0%,0%,0%,22%,38%,30%,8%
Cc1ccc(NC(=O)c2cccc(C#N)c2)cc1-c1ccc(C(=O)Nc2ccncc2)cc1 [GSK1398463],7%,14%,0%,0%,0%,0%,1%,0%,27%,28%,25%,18%,11%,0%,0%,4%,0%,8%,1%,31%
Cc1cccc(-c2nc(Nc3ccc4[nH]nnc4c3)c3ccccc3n2)n1 [GW867587],1%,0%,0%,0%,0%,6%,0%,0%,0%,0%,22%,0%,2%,0%,0%,0%,21%,0%,0%,0%
Fc1ccc(Nc2nccc(-c3c(-c4ccc(Cl)cc4)nn4ncccc34)n2)cc1F [GW829058],0%,38%,15%,21%,24%,28%,19%,25%,17%,16%,11%,8%,13%,21%,0%,5%,43%,34%,70%,28%
Cl.Cl.c1ccc(-c2cc3ccncc3cc2OC2CCNCC2)cc1 [GSK1122999],21%,25%,10%,0%,0%,0%,24%,0%,0%,17%,0%,2%,22%,0%,4%,28%,3%,12%,15%,8%
Clc1cc(Nc2ncnc3cc[nH]c23)ccc1OCc1ccccn1,9%,17%,24%,20%,14%,0%,0%,0%,5%,0%,22%,6%,0%,16%,0%,7%,0%,35%,0%,2%
NC(=O)c1sc(-n2cnc3ccccc32)cc1OCc1ccccc1F [GSK1024306],6%,2%,3%,0%,0%,11%,22%,32%,0%,0%,0%,0%,0%,0%,0%,0%,0%,20%,1%,1%
O=C(Nc1n[nH]c2nc(-c3ccco3)c(Br)cc12)c1ccc(CN2CCCC2)cc1.O=C(O)[C@H](O)[C@@H](O)C(=O)O [SB-742352],5%,83%,0%,8%,0%,0%,0%,0%,0%,6%,0%,0%,0%,0%,10%,0%,0%,0%,0%,0%
